Data as given in PubChem BioAssay.
Inconclusive results are not listed. Activity calls are given as the source filed them.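 How the source made its calls, unless noted: active means GFP response, as percent of the DMSO control, above the screen-wide mean plus 3 SD, about 139; inconclusive means no response measured because the compound's own fluorescence interfered; inactive means the rest.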

What was measured:
[1] = rapamycin-like changes in RPL19A-GFP expression – cell-based, S. cerevisiae, multiplex flow cytometry, primary screen (AID 1862; in the data active means percent of DMSO control GFP below about 86%;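 further: lower values mimic rapamycin by blocking the RPL19A rise seen in DMSO cells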); conditions: S. cerevisiae RPL19A-GFP strain, flow cytometry fluorescence, 3 h; at 10 µM; stronger effect = lower value
[2] = TOR pathway GLN3 branch reporter MEP2-GFP changes – S. cerevisiae, multiplex flow cytometry, primary screen (AID 1867);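 further: median GFP channel fluorescence of barcode-gated MEP2-GFP cells measured by flow cytometry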; conditions: S. cerevisiae MEP2-GFP strain, 3 h, at 10 µM, stronger effect = higher value, 100% means same as DMSO wells
[3] = TOR pathway RTG branch CIT2 reporter changes – S. cerevisiae, GFP fusion, multiplex flow cytometry, primary screen (AID 1870;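 active means percent response above a set limit, the screen-wide mean plus 3 SD, cut at about 130% in these data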;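 further: barcoded CIT2-GFP strain pooled with four other GFP strains with rapamycin as positive control; median GFP fluorescence per well over plate mean of DMSO wells so 100% = DMSO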); conditions: S. cerevisiae CIT2-GFP expression, 3 h, at 10 µM, stronger effect = higher value
[4] = TOR pathway LAP4-GFP level changes – S. cerevisiae, multiplex flow cytometry, primary screen (AID 1873;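 active means GFP signal, as percent of the solvent control, above the screen mean plus 3 SD, about 149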); conditions: S. cerevisiae LAP4-GFP expression, 3 h, at 10 µM, stronger effect = higher value
[5] = yeast AGP1-GFP level changes, GLN3 branch – cell-based, multiplex flow cytometry, S. cerevisiae, primary screen (AID 1887;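 active means GFP signal above the screen-wide mean plus 3 SD, that is over about 124.5% of the solvent control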;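 further: AGP1-GFP fusion strain of S. cerevisiae within a five-strain barcoded multiplex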); conditions: 3 h, at 10 µM, stronger effect = higher value
[6] = reduced mouse 2C T cell binding to pMHC/ICAM-1 vesicles – MLPCN validation set, flow cytometry, LFA-1/ICAM-1 modulator project, pilot screen (AID 2523;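 active means response below a set limit, under 55% cells CD8-positive and vesicle-bound, and CD8 cells' 90th-percentile brightness under 279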;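 on vesicle binding response: mean PE anti-B7-1 fluorescence of CD8+ cells relative to row control; 100% = QL9-loaded vesicles with DMSO vehicle in the same plate row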); conditions: 2C mouse CD8+ T cells, at 7 µM, stronger effect = lower value; double positive events: measured here: CD8+/vesicle+ event percentage
[7] = molecular target: Integrin beta-1 (Homo sapiens) + Integrin alpha-4 (Homo sapiens) (UniProt P13612+P05556); assay: alpha4beta1 integrin LIBS antibody binding reduction – U937 cells, HUTS-21 mAb, flow cytometry, validation set, VLA-4 allosteric modulator project, pilot screen (AID 2674;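 active means inhibition above 50%, about 3 SD of the validation set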;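 further: antibody binding induced by the VLA-4 ligand LDV present at three times its Kd; 0% = LDV ligand with antibody and no compound and 100% = antibody without LDV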); conditions: HUTS-21 LIBS mAb binding, at 6.7 µM, stronger effect = higher value, binding induced by LDV ligand
Integrin beta-1 (Homo sapiens) + Integrin alpha-4 (Homo sapiens), sequence (P05556 whole entry, looked up): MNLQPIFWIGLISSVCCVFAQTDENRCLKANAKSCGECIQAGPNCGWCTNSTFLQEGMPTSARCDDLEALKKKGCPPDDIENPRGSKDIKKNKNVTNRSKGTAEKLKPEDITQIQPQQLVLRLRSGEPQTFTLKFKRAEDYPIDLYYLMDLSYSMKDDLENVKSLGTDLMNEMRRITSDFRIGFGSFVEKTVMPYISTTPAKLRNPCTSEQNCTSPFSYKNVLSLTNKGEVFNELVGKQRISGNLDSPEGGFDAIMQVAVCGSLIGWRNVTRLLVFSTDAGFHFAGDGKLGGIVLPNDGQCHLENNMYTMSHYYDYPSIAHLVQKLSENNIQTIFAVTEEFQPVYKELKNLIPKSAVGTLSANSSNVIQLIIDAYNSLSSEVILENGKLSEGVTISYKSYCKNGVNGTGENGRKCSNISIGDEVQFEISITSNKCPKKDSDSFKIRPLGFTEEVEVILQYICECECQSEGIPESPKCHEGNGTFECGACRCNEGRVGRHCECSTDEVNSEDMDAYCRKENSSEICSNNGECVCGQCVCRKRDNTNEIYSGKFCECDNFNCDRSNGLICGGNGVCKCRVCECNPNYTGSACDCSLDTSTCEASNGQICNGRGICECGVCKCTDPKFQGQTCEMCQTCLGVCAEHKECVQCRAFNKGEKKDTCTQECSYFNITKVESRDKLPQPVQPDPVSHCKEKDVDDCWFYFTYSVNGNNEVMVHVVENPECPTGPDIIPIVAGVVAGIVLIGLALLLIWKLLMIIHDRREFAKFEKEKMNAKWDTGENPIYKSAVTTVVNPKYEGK
Integrin beta-1 (Homo sapiens) + Integrin alpha-4 (Homo sapiens), sequence (P13612 whole entry, looked up): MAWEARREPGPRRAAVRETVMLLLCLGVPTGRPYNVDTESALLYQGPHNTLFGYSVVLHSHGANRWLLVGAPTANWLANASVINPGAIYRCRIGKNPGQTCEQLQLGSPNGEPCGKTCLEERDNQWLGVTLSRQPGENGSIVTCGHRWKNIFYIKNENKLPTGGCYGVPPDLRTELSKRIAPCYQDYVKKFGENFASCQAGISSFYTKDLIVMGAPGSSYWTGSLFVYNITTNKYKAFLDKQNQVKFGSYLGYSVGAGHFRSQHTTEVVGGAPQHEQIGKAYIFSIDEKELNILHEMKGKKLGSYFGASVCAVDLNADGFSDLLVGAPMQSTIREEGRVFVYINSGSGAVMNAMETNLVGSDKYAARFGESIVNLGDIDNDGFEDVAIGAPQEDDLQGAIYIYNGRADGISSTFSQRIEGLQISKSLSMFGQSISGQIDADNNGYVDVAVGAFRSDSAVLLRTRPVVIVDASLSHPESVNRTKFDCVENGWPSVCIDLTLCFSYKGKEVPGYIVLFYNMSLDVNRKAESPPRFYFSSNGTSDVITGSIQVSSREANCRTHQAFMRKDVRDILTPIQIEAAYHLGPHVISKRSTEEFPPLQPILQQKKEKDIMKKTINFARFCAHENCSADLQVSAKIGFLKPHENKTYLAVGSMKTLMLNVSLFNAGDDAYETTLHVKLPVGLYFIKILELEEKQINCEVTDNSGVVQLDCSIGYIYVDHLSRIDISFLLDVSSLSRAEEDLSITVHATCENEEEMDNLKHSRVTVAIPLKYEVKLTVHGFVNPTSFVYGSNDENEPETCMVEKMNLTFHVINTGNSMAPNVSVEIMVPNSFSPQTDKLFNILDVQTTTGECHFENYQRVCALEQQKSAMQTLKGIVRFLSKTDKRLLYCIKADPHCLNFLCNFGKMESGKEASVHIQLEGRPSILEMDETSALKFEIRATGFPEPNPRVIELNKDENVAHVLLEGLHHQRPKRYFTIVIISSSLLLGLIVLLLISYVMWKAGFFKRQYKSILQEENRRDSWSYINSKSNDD

[8] = calorie-restriction mimetic ROS inhibitors, yeast – validation compound set, pilot screen (AID 2706;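 active means superoxide response below 65% of plate, a cut near 3 SD across the whole screen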;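 further: yeast exposed to compound for one week at 30 degrees C before staining; 100% = mean of all compound wells on the same plate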); conditions: S. cerevisiae aging, superoxide DHE fluorescence; at 10 µM; stronger effect = lower value
[9] = molecular target: Beta-adrenergic receptor kinase 1 (Homo sapiens) (UniProt P25098); assay: GRK2 binders displacing RNA aptamer, biochemical, validation, human GRK2, bead flow cytometry (AID 488806;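 active means aptamer binding inhibition above 30%, about 3 SD of noise from non-fluorescent compounds; inactive means inhibition at or below 30%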); conditions: bead-bound GRK2, FAM-aptamer displacement, at 10 µM, stronger effect = higher value
Beta-adrenergic receptor kinase 1 (Homo sapiens), sequence (P25098 whole entry, looked up): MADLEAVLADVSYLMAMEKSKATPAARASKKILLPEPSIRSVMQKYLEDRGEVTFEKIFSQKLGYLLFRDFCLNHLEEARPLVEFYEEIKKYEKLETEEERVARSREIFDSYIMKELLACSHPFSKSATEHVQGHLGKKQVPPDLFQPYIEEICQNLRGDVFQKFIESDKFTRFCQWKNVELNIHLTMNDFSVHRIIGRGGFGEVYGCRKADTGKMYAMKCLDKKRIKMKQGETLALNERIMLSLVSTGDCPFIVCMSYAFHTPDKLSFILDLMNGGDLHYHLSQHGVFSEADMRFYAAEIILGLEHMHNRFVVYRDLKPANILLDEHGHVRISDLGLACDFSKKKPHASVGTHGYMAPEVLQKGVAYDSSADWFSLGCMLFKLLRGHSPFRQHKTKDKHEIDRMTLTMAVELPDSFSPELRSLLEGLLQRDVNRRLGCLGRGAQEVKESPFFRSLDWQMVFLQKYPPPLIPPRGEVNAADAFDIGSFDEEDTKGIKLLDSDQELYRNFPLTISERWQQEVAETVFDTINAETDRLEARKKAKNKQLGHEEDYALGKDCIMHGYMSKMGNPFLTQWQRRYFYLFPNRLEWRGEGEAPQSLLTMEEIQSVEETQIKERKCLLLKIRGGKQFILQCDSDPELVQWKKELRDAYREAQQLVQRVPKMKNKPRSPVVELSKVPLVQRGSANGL

[10] = molecular target: Beta-2 adrenergic receptor (Homo sapiens) (UniProt P07550); assay: agonist-induced loss of surface beta2AR – cell-based, FAP fluorogen, flow cytometry, validation set, pilot screen (AID 504459;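 active means percent response above 42, roughly 3 SD of non-fluorescent test compounds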;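 further: agonist-driven loss of surface beta2AR via internalization measured by FAP dye flow cytometry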); conditions: Am2.2-beta2AR cells, at 10 µM, stronger effect = higher value
Beta-2 adrenergic receptor (Homo sapiens), sequence (P07550 whole entry, looked up): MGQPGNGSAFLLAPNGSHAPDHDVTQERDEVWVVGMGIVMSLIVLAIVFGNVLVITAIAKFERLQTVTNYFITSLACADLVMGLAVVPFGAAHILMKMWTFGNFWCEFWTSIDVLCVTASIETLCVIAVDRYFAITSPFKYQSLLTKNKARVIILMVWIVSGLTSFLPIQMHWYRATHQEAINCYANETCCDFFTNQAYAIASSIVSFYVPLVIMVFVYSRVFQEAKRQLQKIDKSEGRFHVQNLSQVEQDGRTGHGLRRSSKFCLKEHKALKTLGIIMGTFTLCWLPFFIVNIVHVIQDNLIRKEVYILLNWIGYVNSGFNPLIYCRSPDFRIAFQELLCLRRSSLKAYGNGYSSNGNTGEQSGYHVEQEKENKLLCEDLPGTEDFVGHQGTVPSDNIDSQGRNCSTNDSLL

[11] = molecular target: AP-2 complex subunit beta (Homo sapiens) (UniProt P63010); assay: beta-arrestin/AP2 interaction blockers – biochemical, validation set, GST-AP2 beads, flow cytometry, pilot screen (AID 504541;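 active means inhibition above 54%, about 3 SD of non-fluorescent compounds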;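 further: AP2 carries R879A mutation and is captured from E. coli lysate; bead-bound FITC arrestin peptide fluorescence measuring arrestin peptide binding to AP2; 0% = DMSO wells and 100% = excess unlabeled arrestin peptide control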); conditions: FITC arrestin peptide, at 10 µM, stronger effect = higher value, AP2 beta2 appendage fragment, R879A mutant
AP-2 complex subunit beta (Homo sapiens), sequence (P63010 whole entry, looked up, the tested form may be a part, one chain of several): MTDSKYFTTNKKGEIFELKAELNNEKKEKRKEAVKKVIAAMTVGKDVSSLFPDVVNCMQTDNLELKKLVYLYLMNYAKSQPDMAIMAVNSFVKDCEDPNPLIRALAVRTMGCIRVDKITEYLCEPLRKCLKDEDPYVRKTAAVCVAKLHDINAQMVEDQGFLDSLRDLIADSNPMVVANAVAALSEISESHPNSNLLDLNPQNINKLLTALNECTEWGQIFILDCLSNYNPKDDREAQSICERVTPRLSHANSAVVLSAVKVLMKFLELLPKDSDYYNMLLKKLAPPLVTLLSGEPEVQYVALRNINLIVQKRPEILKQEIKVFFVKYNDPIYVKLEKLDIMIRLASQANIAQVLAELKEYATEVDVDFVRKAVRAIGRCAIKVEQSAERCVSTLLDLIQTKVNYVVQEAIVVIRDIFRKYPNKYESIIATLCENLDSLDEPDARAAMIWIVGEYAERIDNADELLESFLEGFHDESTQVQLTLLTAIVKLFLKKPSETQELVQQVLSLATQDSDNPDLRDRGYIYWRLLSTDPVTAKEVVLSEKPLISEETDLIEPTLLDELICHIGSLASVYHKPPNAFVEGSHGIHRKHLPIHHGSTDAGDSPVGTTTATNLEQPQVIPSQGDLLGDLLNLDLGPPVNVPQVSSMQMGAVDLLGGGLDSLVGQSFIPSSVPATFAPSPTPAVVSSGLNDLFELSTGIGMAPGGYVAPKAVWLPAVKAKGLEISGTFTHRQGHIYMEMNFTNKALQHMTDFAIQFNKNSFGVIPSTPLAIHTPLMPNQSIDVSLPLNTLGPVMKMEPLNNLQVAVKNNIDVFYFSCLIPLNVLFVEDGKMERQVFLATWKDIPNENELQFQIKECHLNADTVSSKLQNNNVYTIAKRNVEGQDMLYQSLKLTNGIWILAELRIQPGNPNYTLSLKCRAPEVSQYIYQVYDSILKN

[12] = cytosolic pH regulators acting via V-ATPase – S. cerevisiae, pHLuorin, HTS validation (AID 504600; in the data active means response above about 15%;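 further: plate controls were DMSO for no effect and reference compound for full effect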); conditions: V-ATPase proton transport, at 10 µM, stronger effect = higher value
[13] = test system: anti-desmoglein-3 scFv antibody binding to human DSG3; assay: blockers of pathogenic pemphigus antibody–desmoglein-3 binding – biochemical, validation compound set, bead-based, flow cytometry, pilot screen (AID 588368;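 active means binding below the plate cutoff, the plate median minus 3 SD, with a reading above zero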;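 further: signal is the median channel fluorescence of bead-bound GFP antibody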); conditions: Protein G beads, DSG3-Fc, scFv-GFP binding, at 10 µM, stronger effect = lower value
[14] = Nile Red efflux blockade in pump-expressing yeast – validation compound set, multiplex, phenotypic, pilot screen (AID 588506;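 active means efflux inhibition above 0.42, the validation set average plus 4 SD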;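 further: Nile Red retained in cells so higher fluorescence means more efflux inhibition; 0 = negative control wells and 1 = enniatin B 25 µM full block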); conditions: S. cerevisiae pump-expressing triplex, Nile Red efflux flow cytometry; at 10 µM; stronger effect = higher value; the pumps come from Candida albicans
[15] = molecular target: ATP-binding cassette sub-family B member 6 (Homo sapiens) (UniProt Q9NP58); assay: blockers of ABCB6-driven porphyrin uptake – K562-ABCB6 cells, flow cytometry, validation set, pilot screen (AID 588550;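 active means inhibition above the screen-wide mean plus 3 SD, about 51%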;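 further: 0% = DMSO wells and 100% = benzethonium chloride 70 µM positive control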); conditions: K562-ABCB6 porphyrin accumulation, 1 h, at 10 µM, stronger effect = higher value
ATP-binding cassette sub-family B member 6 (Homo sapiens), sequence (Q9NP58 whole entry, looked up): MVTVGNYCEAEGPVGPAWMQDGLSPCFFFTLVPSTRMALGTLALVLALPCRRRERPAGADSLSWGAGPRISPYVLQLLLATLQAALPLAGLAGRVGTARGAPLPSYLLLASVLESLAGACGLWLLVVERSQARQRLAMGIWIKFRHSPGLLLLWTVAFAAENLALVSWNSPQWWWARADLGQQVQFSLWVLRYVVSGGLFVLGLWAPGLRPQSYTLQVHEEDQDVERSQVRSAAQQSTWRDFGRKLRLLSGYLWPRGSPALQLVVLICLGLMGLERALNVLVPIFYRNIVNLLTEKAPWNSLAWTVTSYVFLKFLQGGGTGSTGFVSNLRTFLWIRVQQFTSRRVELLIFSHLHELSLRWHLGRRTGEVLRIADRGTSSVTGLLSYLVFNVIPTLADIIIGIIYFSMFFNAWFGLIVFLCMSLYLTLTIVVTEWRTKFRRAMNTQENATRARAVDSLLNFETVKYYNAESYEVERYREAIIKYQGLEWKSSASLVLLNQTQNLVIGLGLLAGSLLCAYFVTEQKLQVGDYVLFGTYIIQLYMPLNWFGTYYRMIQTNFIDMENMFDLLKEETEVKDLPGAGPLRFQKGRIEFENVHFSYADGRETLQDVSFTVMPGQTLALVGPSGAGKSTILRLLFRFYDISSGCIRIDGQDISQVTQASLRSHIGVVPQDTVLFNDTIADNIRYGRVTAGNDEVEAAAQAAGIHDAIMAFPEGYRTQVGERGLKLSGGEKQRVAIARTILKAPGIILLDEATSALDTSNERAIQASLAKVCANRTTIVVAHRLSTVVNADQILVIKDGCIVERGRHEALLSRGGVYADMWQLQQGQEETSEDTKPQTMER

[16] = AML differentiation inducers, ER-HoxA9 marrow cells – cell-based, GFP/MAC1 double positive, flow cytometry, validation set, primary screen (AID 588685;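 active means differentiation response of at least 50%, scaled between solvent and reference control, from cells with both markers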;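 further: compound exposure lasts four days before antibody staining and flow analysis; 0% = DMSO wells and 100% = 5 µM fulvestrant positive control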); conditions: stronger effect = higher value, normalized: vehicle 0, fulvestrant 100

CC1(CC(=O)Nc2ccccc2)NC(=S)N(c2ccccc2)N1 (configuration not stated)
inactive: percent of DMSO control GFP [1] 106% | GFP response vs DMSO [2] 111% | percent response of DMSO control [3] 90.1% | GFP response vs DMSO [4] 134% | GFP response, % of DMSO [5] 104% | vesicle binding response [6] 9640% | inhibition [7] -0.43% | superoxide response (% of plate) [8] 109% | aptamer binding inhibition [9] 5% | response [10] -7.2% | inhibition [11] -4.29% | response [12] -0.03% | binding (% of control) [13] 99.1% | efflux inhibition (fraction of control) [14] -0.13 | inhibition [15] 6% | differentiation response [16] -18.4%
49.5%: double positive events [6]

CCCCCCCC(=O)OCC(O)CO (configuration not stated)
60.6%: double positive events [6]
inactive: percent of DMSO control GFP [1] 108% | GFP response vs DMSO [2] 103% | percent response of DMSO control [3] 97.8% | GFP response vs DMSO [4] 92.7% | GFP response, % of DMSO [5] 90.3% | vesicle binding response [6] 45.8% | inhibition [7] 0.58% | superoxide response (% of plate) [8] 110% | aptamer binding inhibition [9] 3% | response [10] -8.74% | inhibition [11] -8.36% | response [12] 4.53% | binding (% of control) [13] 98.7% | efflux inhibition (fraction of control) [14] 0.02 | inhibition [15] 5% | differentiation response [16] 2.2%

O=C(/C=C/c1ccco1)Nc1ccccc1C(=O)O
65.9%: double positive events [6]
inactive: percent of DMSO control GFP [1] 98.1% | GFP response vs DMSO [2] 105% | percent response of DMSO control [3] 107% | GFP response vs DMSO [4] 94.8% | GFP response, % of DMSO [5] 109% | vesicle binding response [6] 205% | inhibition [7] -31.9% | superoxide response (% of plate) [8] 124% | aptamer binding inhibition [9] 11% | response [10] 5.64% | inhibition [11] -15.5% | response [12] 3.27% | binding (% of control) [13] 105% | efflux inhibition (fraction of control) [14] -0.3 | inhibition [15] -11% | differentiation response [16] 23.2%

O=C(NCCO)c1ccc2[nH]c3ccccc3c2c1
58.7%: double positive events [6]
inactive: percent of DMSO control GFP [1] 98.4% | GFP response vs DMSO [2] 104% | percent response of DMSO control [3] 102% | GFP response vs DMSO [4] 101% | GFP response, % of DMSO [5] 101% | vesicle binding response [6] 246% | inhibition [7] -0.45% | superoxide response (% of plate) [8] 96.6% | aptamer binding inhibition [9] 2% | response [10] -3.67% | inhibition [11] -8.91% | response [12] 3.8% | binding (% of control) [13] 98.7% | efflux inhibition (fraction of control) [14] 0.11 | inhibition [15] -1% | differentiation response [16] 5.13%

COc1ccc(CCN2C(=O)CSC2c2ccc(OC)c(OC)c2)cc1OC (configuration not stated)
inactive: percent of DMSO control GFP [1] 102% | GFP response vs DMSO [2] 118% | percent response of DMSO control [3] 87.2% | GFP response vs DMSO [4] 104% | GFP response, % of DMSO [5] 95.7% | vesicle binding response [6] 184% | inhibition [7] 9.13% | superoxide response (% of plate) [8] 104% | aptamer binding inhibition [9] 2% | response [10] -12.9% | inhibition [11] 8.66% | response [12] -1.47% | binding (% of control) [13] 100% | efflux inhibition (fraction of control) [14] 0.05 | inhibition [15] 1% | differentiation response [16] 21.6%
63.2%: double positive events [6]

Brc1c(NC2=NCCN2)ccc2nccnc12
56.2%: double positive events [6]
inactive: percent of DMSO control GFP [1] 95% | GFP response vs DMSO [2] 105% | percent response of DMSO control [3] 93.9% | GFP response vs DMSO [4] 119% | GFP response, % of DMSO [5] 103% | vesicle binding response [6] 191% | inhibition [7] 6.4% | superoxide response (% of plate) [8] 95.4% | aptamer binding inhibition [9] 3% | response [10] -8.4% | inhibition [11] 10.1% | response [12] 0.44% | binding (% of control) [13] 102% | efflux inhibition (fraction of control) [14] -0.24 | inhibition [15] 1% | differentiation response [16] -12%
